Measured values taken from PubChem BioAssay (Tox21).
Results filed as inconclusive are left out. Active and inactive are the calls of the source. Unless noted, the call rests on the fitted dose curve.

Columns and labels:
[1] = Nuclear factor erythroid 2-related factor 2/antioxidant responsive element (Nrf2/ARE) small molecule agonists: qHTS cell viability counter screen in human keratinocytes (AID 1919968; active means well fitted curve in the direction sought with a large enough effect in the repeat runs; an effect the other way counts as inactive or inconclusive; further: nearly all actives have a fitted effect of over 55% in size)
Procedure, shortened: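 CellTiter-Fluor fluorescence, read 1 h after reagent, gave viability in the same wells as the ARE-luciferase assay. KeratinoSens cells (1,500/well) had 23 h compound exposure at 37 C/5% CO2 following 5 h plating.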

[2] = Nuclear factor erythroid 2-related factor 2/antioxidant responsive element (Nrf2/ARE) small molecule agonists: luciferase reporter gene qHTS assay in human keratinocytes (AID 1919969); further: nearly all actives have a fitted effect of over 35% in size
[3] = target: Gonadotropin-releasing hormone receptor (Homo sapiens) (UniProt P30968); experiment: Human gonadotropin-releasing hormone receptor (GnRHR) small molecule agonists, calcium flux assay in GnRHR-HEK293 cells (AID 1920063); further: nearly all actives have a fitted effect of over 35% in size
Procedure, shortened: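 Agonist mode: compounds at 15 concentrations, in triplicate, went onto calcium dye-loaded GnRHR-HEK293 cells. Intracellular calcium was then followed as 480/540 nm fluorescence at 1 s intervals over 3 min.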

[4] = target: KiSS-1 receptor (Homo sapiens) (UniProt Q969F8); experiment: Human kisspeptin (KISS1R) small molecule agonists, calcium flux assay in KISS1R-HEK293 cells (AID 1920064; active means well fitted curve in the direction sought with a large enough effect in the repeat runs; an effect the other way counts as inactive or inconclusive)
Procedure, shortened: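 Agonist mode: intracellular calcium rise tracked at 1 s intervals over 3 min (480/540 nm) immediately after compound addition to dye-loaded KISS1R-HEK293 stable cells. Each compound tested at 15 concentrations in triplicate.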

[5] = G protein-coupled receptor (GPCR) small molecule agonists, calcium flux assay: HEK293 wild type cell line counter screen (AID 1920065)
Procedure, shortened: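 Calcium flux counter screen: compound added in agonist mode at 15 concentrations in triplicate to dye-loaded parental HEK293 cells. Fluorescence (480/540) read kinetically for 3 min; ATP served as positive control.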

[6] = p53 small molecule agonists, cell-based qHTS assay with human liver microsomes (AID 1963577);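 further: p53 response element beta-lactamase reporter cells with liver microsomes plus NADPH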
Procedure, shortened: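 In this qHTS, p53 response-element beta-lactamase cells receive test compound together with a microsome/NADPH activating system (0.5 mg/mL final each) and are incubated 16 h at 37 C before LiveBLAzer fluorescence detection.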

[7] = p53 small molecule agonists, cell-based qHTS assay with rat liver microsomes (AID 1963578)
Procedure, shortened: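 Agonist mode in p53RE-bla reporter cells, with compounds co-incubated 16 h at 37 C alongside 0.5 mg/mL rat liver microsomes and 0.5 mg/mL NADPH (final), followed by a 2 h LiveBLAzer detection step.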

[8] = p53 small molecule agonists, cell-based qHTS assay with human liver microsomes: qHTS cell viability counter screen (AID 1963579); further: nearly all actives have a fitted effect of over 45% in size
Procedure, shortened: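 Metabolically activated exposure: compounds, human liver microsomes and NADPH (0.5 mg/mL final apiece) were added to p53RE-bla cells seeded 5 h earlier, left 16 h at 37 C, and then assessed for viability by CellTiter-Glo luminescence.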

[9] = p53 small molecule agonists, cell-based qHTS assay: qHTS cell viability counter screen (AID 1963581); further: nearly all actives have a fitted effect of over 45% in size
Procedure, shortened: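 Counter screen read by CellTiter-Glo luminescence (ATP content, 30 min at room temperature), run in the same wells as the beta-lactamase reporter read. HCT-116 p53RE-bla cells saw compounds for 16 h at 37 C.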

[10] = p53 small molecule agonists, cell-based qHTS assay (AID 1963582; active means well fitted activation curve with a large enough effect in the signal ratio in the repeat runs, not every such curve was filed as active; the % refers to the signal ratio)
Procedure, shortened: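 Read-out is beta-lactamase FRET fluorescence after 2 h at room temperature with LiveBLAzer B/G substrate. p53 response element-bla cells were treated 16 h at 37 C with compounds in DMSO, added 5 h after seeding.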

[11] = target: 5-hydroxytryptamine receptor 2A (Homo sapiens) (UniProt P28223); experiment: 5-hydroxytryptamine receptor 2A (HTR2A) small molecule antagonists, cell-based qHTS assay (AID 1963586); further: nearly all actives have a fitted effect of over 45% in size
Procedure, shortened: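 CHO cells stably expressing human HTR2A were plated for 18 h at 37 C, then loaded with calcium dye for 1 h. Compounds were preincubated 5 min at room temperature before DOI (4 nM solution) was added. Kinetic fluorescence was read for 3 min.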

[12] = target: 5-hydroxytryptamine receptor 2A (Homo sapiens) (UniProt P28223); experiment: 5-hydroxytryptamine receptor 2A (HTR2A) small molecule agonists, cell-based qHTS assay (AID 1963587); further: nearly all actives have a fitted effect of over 30% in size
Procedure, shortened: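 Kinetic calcium-flux fluorescence (2 min, 1 sec intervals) after compound addition in agonist mode. HTR2A-CHO cells were cultured 18 h, then dye-loaded 1 h at 37 C.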

[13] = target: Muscarinic acetylcholine receptor M1 (Homo sapiens) (UniProt P11229); experiment: Cholinergic receptor muscarinic 1 (CHRM1) small molecule antagonists, cell-based qHTS assay (AID 1963588); further: nearly all actives have a fitted effect of over 40% in size
Procedure, shortened: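 Compounds were tested at 15 concentrations in three independent runs. Dye-loaded CHRM1-CHO cells were exposed 5 min at room temperature before stimulation by acetylcholine added at 50nM. Intracellular calcium was read kinetically on FDSS for 3 min.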

[14] = target: Muscarinic acetylcholine receptor M1 (Homo sapiens) (UniProt P11229); experiment: Cholinergic receptor muscarinic 1 (CHRM1) small molecule agonists, cell-based qHTS assay (AID 1963589); further: nearly all actives have a fitted effect of over 35% in size
Procedure, shortened: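 Agonist-mode calcium-flux screen: compounds at 15 concentrations, three independent runs, were pin-transferred onto dye-loaded human CHRM1-CHO cells. Fluorescence was then recorded kinetically every second over minutes.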

[15] = cAMP Responsive Elements (CRE) small molecule agonists, cell-based qHTS assay (AID 1963590)
Procedure, shortened: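 Agonist mode: compound added to CRE-bla HEK 293T cells (2,000/well, 18 h after plating) for 3 h at 37 C/5% CO2. Reporter activity detected via FRET beta-lactamase substrate, 2 h room-temperature loading.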

[16] = cAMP Responsive Elements (CRE) small molecule antagonists, cell-based qHTS assay (AID 1963591; active means well fitted inhibition curve with a large enough effect in the signal ratio in the repeat runs, not every such curve was filed as active; the % refers to the signal ratio)
Procedure, shortened: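 Antagonist mode: compounds are added alongside the adenylyl cyclase activator NKH477 (0.25 uM final) to CRE-bla HEK293T cells for 3 h. LiveBLAzer FRET substrate, 2 h at room temperature, reports bla expression.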

[17] = target: Beta-2 adrenergic receptor (Homo sapiens) (UniProt P07550); experiment: Adrenergic beta2 receptor (ADRB2) small molecule antagonists, cell-based qHTS assay (AID 1963592); further: series mostly up to about 92 µM; nearly all actives have a fitted effect of over 50% in size
Procedure, shortened: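 Assay format: CHO-ADRB2 cells, 18-20hr seeding at 37C/5% CO2, then compound plus 1nM isoproterenol agonist mix for 0.5hr RT. Homogeneous time-resolved fluorescence cAMP detection after 1hr, expressed as 665/615 nm ratio.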

[18] = target: D(2) dopamine receptor (Homo sapiens) (UniProt P14416); experiment: Dopamine D2 receptor (DRD2) small molecule agonists, cell-based qHTS assay (AID 1963594); further: nearly all actives have a fitted effect of over 35% in size
Procedure, shortened: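 cAMP accumulation in DRD2-HEK293 cells measured by HTRF after 1 h detection; compounds added 10 min before NKH477 (200nM […]) forskolin-analogue stimulation, 30 min at room temperature, with Ro20-1724 present at 0.1 mM final.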

[19] = target: D(2) dopamine receptor (Homo sapiens) (UniProt P14416); experiment: Dopamine D2 receptor (DRD2) small molecule antagonists, cell-based qHTS assay (AID 1963595; active means well fitted inhibition curve with a large enough effect in the signal ratio in the repeat runs, with a control signal flat; the % refers to the signal ratio)
Procedure, shortened: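 Antagonist mode in DRD2-HEK293 cells: after compound addition with 0.1 mM Ro20-1724, cells received quinpirole (12 nM) and NKH477 (200 nM) for 30 min at room temperature; HTRF cAMP read after 1 h detection.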

[20] = p53 small molecule agonists, cell-based qHTS assay with rat liver microsomes: qHTS cell viability counter screen (AID 1963580); further: nearly all actives have a fitted effect of over 45% in size
Procedure, shortened: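 Rat liver microsome (0.5 mg/mL final) and NADPH (0.5 mg/mL final) co-incubation with compounds for 16 h at 37 C on HCT-116 p53RE-bla cells; cytotoxicity taken from intracellular ATP luminescence.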
On the % scale 0 is the no-effect control and ±100 the full control effect.

5-hydroxytryptamine receptor 2A (Homo sapiens), sequence (P28223 whole entry, looked up): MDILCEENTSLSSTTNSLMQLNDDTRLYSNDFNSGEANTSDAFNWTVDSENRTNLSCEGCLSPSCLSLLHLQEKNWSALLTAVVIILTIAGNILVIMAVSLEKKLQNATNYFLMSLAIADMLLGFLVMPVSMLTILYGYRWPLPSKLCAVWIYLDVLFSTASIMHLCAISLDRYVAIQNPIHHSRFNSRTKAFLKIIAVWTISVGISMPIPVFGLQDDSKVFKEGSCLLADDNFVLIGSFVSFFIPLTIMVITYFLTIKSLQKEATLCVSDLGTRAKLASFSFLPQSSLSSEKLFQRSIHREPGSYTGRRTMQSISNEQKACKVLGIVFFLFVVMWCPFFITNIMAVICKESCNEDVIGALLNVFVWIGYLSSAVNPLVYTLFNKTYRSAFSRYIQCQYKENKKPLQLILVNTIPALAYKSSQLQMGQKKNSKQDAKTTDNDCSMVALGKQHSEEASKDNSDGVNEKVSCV
Gonadotropin-releasing hormone receptor (Homo sapiens), sequence (P30968 whole entry, looked up): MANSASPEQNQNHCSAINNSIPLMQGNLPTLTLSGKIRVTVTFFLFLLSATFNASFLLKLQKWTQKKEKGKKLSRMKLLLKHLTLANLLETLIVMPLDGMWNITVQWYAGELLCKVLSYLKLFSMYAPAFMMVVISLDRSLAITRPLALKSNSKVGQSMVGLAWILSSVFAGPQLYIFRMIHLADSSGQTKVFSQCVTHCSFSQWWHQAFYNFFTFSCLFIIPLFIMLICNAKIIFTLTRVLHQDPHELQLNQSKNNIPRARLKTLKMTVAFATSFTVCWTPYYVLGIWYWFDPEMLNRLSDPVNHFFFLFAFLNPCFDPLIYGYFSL
Beta-2 adrenergic receptor (Homo sapiens), sequence (P07550 whole entry, looked up): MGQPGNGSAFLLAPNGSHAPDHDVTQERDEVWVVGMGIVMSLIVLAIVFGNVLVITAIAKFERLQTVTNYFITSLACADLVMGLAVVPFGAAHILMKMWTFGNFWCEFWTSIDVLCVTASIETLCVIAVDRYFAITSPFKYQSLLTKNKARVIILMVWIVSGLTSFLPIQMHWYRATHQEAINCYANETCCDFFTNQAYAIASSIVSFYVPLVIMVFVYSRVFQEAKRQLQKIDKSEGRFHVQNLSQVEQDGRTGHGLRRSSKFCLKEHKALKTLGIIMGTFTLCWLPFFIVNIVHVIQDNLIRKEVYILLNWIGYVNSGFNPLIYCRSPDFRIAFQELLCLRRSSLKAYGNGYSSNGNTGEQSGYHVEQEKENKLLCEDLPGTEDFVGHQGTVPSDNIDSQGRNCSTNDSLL
Muscarinic acetylcholine receptor M1 (Homo sapiens), sequence (P11229 whole entry, looked up): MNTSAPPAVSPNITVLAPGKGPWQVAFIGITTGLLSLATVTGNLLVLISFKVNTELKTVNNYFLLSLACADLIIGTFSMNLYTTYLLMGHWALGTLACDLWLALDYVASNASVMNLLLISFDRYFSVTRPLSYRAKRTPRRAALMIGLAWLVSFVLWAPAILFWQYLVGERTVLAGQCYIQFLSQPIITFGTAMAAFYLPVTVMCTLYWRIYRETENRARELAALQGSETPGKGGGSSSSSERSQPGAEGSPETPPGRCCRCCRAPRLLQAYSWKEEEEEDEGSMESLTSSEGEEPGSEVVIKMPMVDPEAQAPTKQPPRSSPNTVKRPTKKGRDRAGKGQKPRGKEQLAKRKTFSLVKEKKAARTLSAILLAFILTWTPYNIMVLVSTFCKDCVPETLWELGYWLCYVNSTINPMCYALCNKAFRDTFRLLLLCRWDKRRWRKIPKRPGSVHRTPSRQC
KiSS-1 receptor (Homo sapiens), sequence (Q969F8 whole entry, looked up): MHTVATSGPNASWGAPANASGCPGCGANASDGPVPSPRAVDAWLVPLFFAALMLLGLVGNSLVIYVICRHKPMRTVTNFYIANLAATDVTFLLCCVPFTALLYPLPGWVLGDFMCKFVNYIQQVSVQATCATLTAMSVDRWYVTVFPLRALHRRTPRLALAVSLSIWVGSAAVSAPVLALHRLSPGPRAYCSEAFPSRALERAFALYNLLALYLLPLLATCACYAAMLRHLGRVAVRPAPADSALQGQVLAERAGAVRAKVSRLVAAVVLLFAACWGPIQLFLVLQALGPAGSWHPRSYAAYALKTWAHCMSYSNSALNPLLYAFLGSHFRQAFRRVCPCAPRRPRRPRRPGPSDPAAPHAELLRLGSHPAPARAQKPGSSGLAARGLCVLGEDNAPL
D(2) dopamine receptor (Homo sapiens), sequence (P14416 whole entry, looked up): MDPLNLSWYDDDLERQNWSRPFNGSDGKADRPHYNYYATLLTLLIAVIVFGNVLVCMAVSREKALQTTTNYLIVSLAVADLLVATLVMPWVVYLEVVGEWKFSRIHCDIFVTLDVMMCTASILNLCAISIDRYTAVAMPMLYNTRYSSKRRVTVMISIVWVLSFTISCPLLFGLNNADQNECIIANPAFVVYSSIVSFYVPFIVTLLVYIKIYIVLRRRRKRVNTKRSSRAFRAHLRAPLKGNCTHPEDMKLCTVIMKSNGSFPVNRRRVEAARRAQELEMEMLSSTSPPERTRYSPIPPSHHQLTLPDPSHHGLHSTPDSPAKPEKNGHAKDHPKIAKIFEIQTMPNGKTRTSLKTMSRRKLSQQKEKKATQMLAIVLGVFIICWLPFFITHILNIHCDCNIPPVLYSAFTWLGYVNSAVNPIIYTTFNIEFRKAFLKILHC

COC(=O)c1ccc2cc(C(=O)OC)ccc2c1
inactive: activity change, negative = cytotoxicity [1] 1.05% [at 19 µM] | activity, positive = activation [2] 20.6% [at 19 µM] | activity change [3] 0.0273% [at 11.8 µM, stronger effect = higher value] | activation [4] 2.25% [at 15.8 µM] | activation [5] 0.0113% [at 11.8 µM] | activation [6] -11.1% [at 13.5 µM] | activation [7] -1.04% [at 13.6 µM] | activity change, negative = cytotoxicity [8] -6.68% [at 13.5 µM] | activity change, negative = cytotoxicity [9] 11% [at 13.5 µM] | activation [10] -2.37% [at 13.5 µM] | activity, negative = inhibition [11] 2.21% [at 12.7 µM] | activation [12] -0.775% [at 15.9 µM] | activity, negative = inhibition [13] -8% [at 12.6 µM] | activation [14] 0.0556% [at 15.8 µM] | activation [15] -2.52% [at 19 µM] | activity change, negative = inhibition [16] -4.98% [at 18.9 µM] | activity change, negative = inhibition [17] -9.16% [at 19 µM] | activation [18] -0.16% [at 19 µM] | activity change, negative = inhibition [19] -2.05% [at 18.9 µM]

CCCCCCOC(=O)c1ccccc1O
inactive: Potency [1] | Potency [2] | Potency [3] | Potency [4] | Potency [5] | Potency [6] | Potency [7] | Potency [8] | Potency [9] | Potency [10] | Potency [12] | Potency [13] | Potency [14] | Potency [15] | Potency [16] | Potency [17] | Potency [18] | Potency [19]

C1=Cc2ccccc2C1
inactive: Potency [1] | Potency [2] | Potency [3] | Potency [4] | Potency [5] | Potency [6] | Potency [7] | Potency [8] | Potency [9] | Potency [10] | Potency [11] | Potency [12] | Potency [13] | Potency [14] | Potency [15] | Potency [17] | Potency [18] | Potency [19]

CCCCCCCCC1CCC(=O)O1 (stereo unspecified)
inactive: Potency [1] | Potency [2] | Potency [3] | Potency [4] | Potency [5] | Potency [6] | Potency [7] | Potency [8] | Potency [9] | Potency [10] | Potency [11] | Potency [12] | Potency [14] | Potency [15] | Potency [16] | Potency [17] | Potency [18] | Potency [19]

C[N+](C)(C)CC[N+]1(C)Cc2c(Cl)c(Cl)c(Cl)c(Cl)c2C1
inactive: Potency [1] | Potency [2] | Potency [3] | Potency [4] | Potency [5] | Potency [6] | Potency [7] | Potency [8] | Potency [9] | Potency [10] | Potency [12] | Potency [13] | Potency [15] | Potency [16] | Potency [17] | Potency [18] | Potency [19]

O=C(O)CN(CCCN(CC(=O)O)CC(=O)O)CC(=O)O
inactive: activity change, negative = cytotoxicity [1] -0.241% [at 19 µM] | activity, positive = activation [2] -12.6% [at 19 µM] | activity change [3] 14.7% [at 11.8 µM, stronger effect = higher value] | activation [4] -0.261% [at 15.8 µM] | activation [5] 9.2% [at 11.8 µM] | activation [6] -11.5% [at 13.5 µM] | activation [7] -0.0734% [at 13.6 µM] | activity change, negative = cytotoxicity [8] 10.7% [at 13.5 µM] | activity change, negative = cytotoxicity [9] 11.6% [at 13.5 µM] | activation [10] 5.83% [at 13.5 µM] | activity, negative = inhibition [11] 19% [at 12.7 µM] | activation [12] 8.84% [at 15.9 µM] | activation [14] 5.74% [at 15.8 µM] | activation [15] 1.21% [at 19 µM] | activity change, negative = inhibition [16] 19.1% [at 18.9 µM] | activity change, negative = inhibition [17] 0.405% [at 19 µM] | activation [18] -4.48% [at 19 µM] | activity change, negative = inhibition [19] 6.03% [at 18.9 µM]

CCCCC(=O)N(C)C
inactive: Potency [1] | Potency [2] | Potency [3] | Potency [4] | Potency [5] | Potency [6] | Potency [7] | Potency [20] | Potency [9] | Potency [11] | Potency [12] | Potency [13] | Potency [14] | Potency [15] | Potency [16] | Potency [17] | Potency [18] | Potency [19]
